Tb PYK inh: inhibitors of Trypanosoma brucei pyruvate kinase | Q57TT1 | TbPYK enzyme, Kinase-Glo Plus ATP luminescence, 45 min | Potency, µM (top dose mostly 76.8 µM), actives largely listed as inhibitors | hit rate 0.12% among 410,000 | AID 624173; also: nearly all actives have a fitted effect of over 50% in size
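Readout: single end-point luminescence (Kinase-Glo Plus, 10 min). Reaction conditions were TbPYK/substrate plus 130 uM ADP, 45 min at RT, pH 7.2 TEA buffer. No-enzyme wells served as controls, and data were normalized before concentration-response fitting.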
Shiga toxin inh: blocks Shiga toxin action in Vero cells; Vero cells, Shiga toxin protein synthesis inhibition reporter; inhibition, % at 38.7 µM; hit rate 9.2% among 290,000; AID 2315; in the data active = inhibition mostly above about 28%, no sharp cut-off; inactive = mostly below about 43%
LmPK inh: LmPK (Leishmania mexicana) enzyme inhibition. Q27686. purified LmPK, Kinase-Glo ATP luminescence, 1 h. Potency, µM (highest dose often 57.5 µM), usual class: inhibitors. hit rate 0.37% among 290,000. AID 1721
Target sequence (Q27686 whole entry, looked up): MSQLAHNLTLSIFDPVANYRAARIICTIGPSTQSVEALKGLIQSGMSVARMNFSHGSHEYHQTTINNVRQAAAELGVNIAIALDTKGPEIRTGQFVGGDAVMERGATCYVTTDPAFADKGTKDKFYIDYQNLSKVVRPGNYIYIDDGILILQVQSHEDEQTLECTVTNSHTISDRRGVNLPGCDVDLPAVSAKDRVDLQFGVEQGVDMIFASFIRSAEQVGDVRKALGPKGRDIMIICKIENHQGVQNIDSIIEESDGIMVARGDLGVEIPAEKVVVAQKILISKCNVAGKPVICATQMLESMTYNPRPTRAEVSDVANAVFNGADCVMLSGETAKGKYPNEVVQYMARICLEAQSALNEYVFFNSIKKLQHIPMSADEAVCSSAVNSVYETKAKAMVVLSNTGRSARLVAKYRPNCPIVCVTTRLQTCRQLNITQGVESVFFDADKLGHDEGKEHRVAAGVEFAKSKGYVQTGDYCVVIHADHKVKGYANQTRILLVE
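0.1 nM LmPK, 0.5 mM PEP, 0.1 mM ADP; 50 mM imidazole pH 7.2, 7 mM MgCl2, 50 mM KCl; 1 h RT. Kinase-Glo luminescence readout, normalized to no-enzyme (full inhibition) and uninhibited wells.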
Cycloheximide cs: counter-screen for Shiga toxin inhibitors: cycloheximide protein synthesis inhibition; cell reporter, cycloheximide protein synthesis inhibition counterscreen; max response, %; hit rate 12% among 300,000; AID 2314; in the data active = max response mostly above about 13%, no sharp cut-off; inactive = mostly below about 14%; also: read at 38.3 µM for the half of the compounds with a filed dose
RE007 growth inh: less growth of the S. pombe RE007 Vpr strain; S. pombe RE007 Vpr strain, BacTiter-Glo ATP luminescence, 24 h; Potency, µM (series often up to 92.2 µM), actives largely listed as inhibitors; hit rate 0.21% among 360,000; AID 651644; active = well fitted falling curve with a large enough effect; inconclusive = small, poorly fitted or top-dose-only effect; inactive = no such curve, though single readings can be large or run the other way; also: nearly all actives have a fitted effect of over 50% in size
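Fission yeast strain RE007, carrying one chromosomally integrated HIV-1 vpr copy, was seeded at OD 0.01 in PMG+AL medium with 23 nL pinned compound. After 24 h at 30 °C and 99% humidity, viability was read by BacTiter-Glo luminescence.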
FBPA Giardia inh: blocks Giardia fructose-bisphosphate aldolase activity | A8B2U2 | purified Giardia FBPA | Potency, µM (doses to about 59.6 µM), usual class: inhibitors | hit rate 0.71% among 290,000; also: nearly all actives have a fitted effect of over 55% in size
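40 nM FBPA preincubated 10 min at RT with compound (up to 57.5 uM final), then substrate plus GAPDH/TPI/NAD/arsenate coupling and diaphorase/resazurin added. Fluorescence read after 20 min at RT, 525/598 nm.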
Numbers stand for hits; i = inactive; ? = inconclusive; nt = no result given; [ ] = dose if it differs, or a comment. This is one part of a sample in which hits are shown more often than they occur. Unless noted, calls follow the shape of the dose curve; as a rule, active = well fitted curve in the direction sought with a large enough effect; inconclusive = small, poorly fitted or top-dose-only effect, or another doubt; inactive = no such curve, though single readings can be large; an effect the other way counts as inactive or inconclusive.

SMILES	Tb PYK inh	Shiga toxin inh	LmPK inh	Cycloheximide cs	RE007 growth inh	FBPA Giardia inh
CCCc1nnc(NC(=O)c2cccnc2)s1	i	i	i	i	i	i
COc1ccccc1NC1=CC(=O)CC(c2ccccc2)C1 (stereo unspecified)	i	i	i	i	i	i
CC(=O)N1CCOc2ccc(S(=O)(=O)N3CCC(C(=O)NCc4ccc(Cl)cc4)CC3)cc21	i	nt	nt	nt	i	nt
COc1cccc(CNc2nc3nc(C)c(Cl)c(C)n3n2)c1	i	48	i	35	i	i
COc1ccc(CC(=O)Nc2ccc(-c3cn4ccccc4n3)cc2)cc1OC	i	i	i	i	i	i
Cc1ccc(NC(=O)C(=O)C2C(=O)Nc3ccccc32)cc1 (stereo unspecified)	i	i	i	11	i	i
O=C(C/C=N/OCc1c(Cl)cccc1Cl)c1ccccc1	i	i	i	37	i	i
COC(=O)c1ccc(/C=C2\Oc3ccccc3NC2=O)cc1	i	i	i	15	i	i
CCOC(=O)c1ccc(NC(=S)N2CCSC2c2ccc(OC)cc2)cc1 (stereo unspecified)	i	23.4	i	26.0	i	i
CCOC(=O)CNC(=O)c1sc(NC(=O)c2ccccc2F)nc1C	i	55	13µM	35	i	i
CNC(=O)C1CCCN(c2nnc(C)c3c(C)n(-c4ccccc4)nc23)C1 (stereo unspecified)	i	nt	nt	nt	nt	nt
Cc1c(/C(O)=C2\C(=O)C(=O)N(CCN(C)C)C2c2cccs2)cnn1-c1ccccc1 (stereo unspecified)	i	i	i	19.3	i	i
Clc1c2c(nc3ccccc13)CCC2	i	i	i	i	i	i
O=C(N/N=C/c1cc([N+](=O)[O-])ccc1O)NC12CC3CC(CC(C3)C1)C2	i	96	i	73	i	i
O=S(=O)(c1ccccc1)c1nc(-c2ccccc2)oc1N1CCCCC1	i	77	i	24	i	i
Cc1c(C(=O)N/N=C/c2ccc(N(C)C)cc2)[nH]c2ccc(Cl)cc12	i	i	i	i	i	i
CC1CC(=O)N(CC(=O)Nc2ccccc2F)c2ccccc2S1(=O)=O (stereo unspecified)	i	i	i	i	i	i
COc1ccc(-c2cn3c4c(sc3n2)CCCC4)cc1	nt	i	i	36	i[3.69 µM]	?
Cc1cc(C(=O)OCC(=O)NC2CCC(C)CC2)c(C)o1 (stereo unspecified)	i	nt	nt	nt	i	nt
O=c1c(-c2ccccc2)c1-c1ccccc1	i	104	i	65	nt	i
Cc1cccc(NP(C)(=O)c2nc3c(s2)CCCC3)c1 (stereo unspecified)	i	37.3	i	25.1	i	i
CSc1nc(N)nc(SCC(=O)C(C)(C)C)c1C#N	i	i	i	i	i	i
O=C(NCc1ccc(F)cc1)c1ccc(CS(=O)(=O)c2ccc(Cl)cc2)o1	i[15.4 µM]	nt	nt	nt	nt	nt
NNc1nncc2ccccc12	i	nt	nt	nt	nt	5µM
CCC(=O)Nc1ccc(C(=O)OCC(=O)c2cccs2)cc1	i	55.5	i	31.1	i	i
SMILES	Tb PYK inh	Shiga toxin inh	LmPK inh	Cycloheximide cs	RE007 growth inh	FBPA Giardia inh
Cc1ccc(N=CC=C2OC(C)(C)C(C)(C)O2)cc1	i	66	i	20	i	i
O=C(N/N=C/C1CC2CCC1C2)C1CC1 (stereo unspecified)	i	i	i	i	i	nt
COc1ccc(Nc2n[nH]c(C)c2[N+](=O)[O-])cc1	i	100.0	i	31.7	i	i
O=C(O)CCSC(=S)N1CCOCC1	i	i	i	i	i	i
COc1cccc([C@@H]2Oc3ccc(Br)cc3C(=O)[C@H]2O)c1	nt	nt	nt	nt	nt	i
CCOC(=O)c1sc(N)c(C(=O)OCC)c1C	i	80.8	i	51.3	i	i
CCOC(=O)Cn1cnc2c(cnn2-c2ccc(OC)cc2)c1=O	i	60	i	29	i	i
O=C(NC1CC(=O)N(c2ccc(F)cc2)C1)c1ccco1 (stereo unspecified)	i	nt	nt	nt	nt	nt
COc1cccc(N2CCN(c3ccc4nnc(CCC(=O)Nc5ccc(C)cn5)n4n3)CC2)c1	i	i	i	i	i	nt
Cc1ccc(-c2nnc(SCC(=O)N/N=C/c3ccc(C)s3)n2-c2ccc(C)cc2)cc1	i	i	i	i	i	i
CC(C)c1ccc(NC2CCCN(C(=O)c3ccsc3)C2)cc1 (stereo unspecified)	i	i	i	i	i	nt
COc1ccc(/C=N/Nc2nncc3ccccc23)cc1	?	i	11µM	25	i	i
COc1ccc2nc(SCC(=O)NC(C)c3ccccc3)[nH]c2c1 (stereo unspecified)	i	nt	nt	nt	i	nt
CN(Cc1ccccc1)C(=O)c1c[nH]c2ccc(S(=O)(=O)Nc3ccccc3F)cc2c1=O	i	nt	nt	nt	nt	nt
COCCNC(=O)c1cc2oc3ccccc3c2n1C	i	89.5	i	62.0	i	i
Cc1cc(Cl)c2oc(C(=O)N(C)Cc3ccon3)c(C)c2c1	i	95.0	i	48.4	i	i
NC(=O)c1ccc[n+]([C@@H]2OC(COP(=O)([O-])OP(=O)(O)OCC3OC(n4cnc5c(N)ncnc54)C(O)C3O)C(O)C2O)c1 (stereo partly specified)	nt	nt	nt	nt	nt	i
CCN(CC)CC(=O)Nc1ccc(C)cc1Br	i	40	i	27	i	i
CC(/C=N/NC(=O)c1nnn(-c2nonc2N)c1C(C)C)=C\c1ccccc1	i	i	i	29	i	i
Cc1ccc(C(=O)Nc2ccc(C(=O)NCC3CCCO3)cc2)cc1 (stereo unspecified)	i	i	i	i	i	i
Cc1ccc(C)c(OCc2cc(C(=O)N3CCN(C(=O)c4ccco4)CC3)no2)c1	i	78	i	42	i	nt
CCOC(=O)c1nc2sc3c(c2c(=O)[nH]1)CCC(C)C3 (stereo unspecified)	i	i	i	i	i	i
O[C@@H]([C@H](O)[C@H](O)CBr)[C@H](O)CBr	i	nt	nt	nt	i	nt
COc1cc(C=C2C(=O)OC(C)(C)OC2=O)ccc1OCC(=O)Nc1ccccc1	i	95	i	17	i	i
CCn1c(C)nc2cc(C(=O)OC)ccc21	i	i	i	i	i	i
SMILES	Tb PYK inh	Shiga toxin inh	LmPK inh	Cycloheximide cs	RE007 growth inh	FBPA Giardia inh
COc1ccc(/C=C2/SC(=S)N(CCC(=O)N3CCN(C)CC3)C2=O)cc1	i	i	i	i	i	i
COC(=O)N/N=C/c1cc(N=Nc2ccccc2)ccc1O	i	i	i	25	i	i
COc1ccc(C2CC(=O)N3CN(c4ccc(C)c(Cl)c4)CSC3=C2C#N)cc1 (stereo unspecified)	3.2µM	i	i	i	i	?
CCOC1CCCc2oc(-c3ccc(OC)cc3)c(C(=O)NCCCCO)c21 (stereo unspecified)	i	nt	nt	nt	i	nt
CN1CCN(c2cnn(-c3ccccc3)c(=O)c2Br)CC1	i	53	i	29	i	i
CCOC(=O)C1=NN(C(=O)c2cccc(Br)c2)C(O)(C(C)(C)C)C1 (stereo unspecified)	nt	73.7	i	19.5	nt	i
Cc1noc(C)c1COC(=O)c1ccc(S(=O)(=O)NCc2ccco2)cc1	i	i	i	16.4	i	i
Cc1ccc2occ(CC(=O)N(Cc3ccc(Cl)cc3)C3CCS(=O)(=O)C3)c2c1 (stereo unspecified)	i	nt	nt	nt	nt	nt

Assay outcomes deposited in PubChem by National Center for Advancing Translational Sciences (NCATS).
